Unmarked numbers belong to inactive results. Active and inactive are the calls of the source. How the calls were made is not given here.
Experiments:
[1] = system: Botulinum neurotoxin type F light chain protease (Clostridium botulinum); test: Botulinum neurotoxin type F light chain protease inhibition, multiplex microsphere flow cytometry, validation set (AID 588459); details: multiplex microsphere protease substrate cleavage assay, at 10 µM, stronger effect = higher value
[2] = molecular target: Botulinum neurotoxin type A (Clostridium botulinum) (UniProt P0DPI0); test: BoNT/A light chain protease inhibitors, biochemical, multiplex microsphere flow cytometry, validation set (AID 588460); details: at 10 µM, stronger effect = higher value
[3] = molecular target: Lethal factor (Bacillus anthracis) (UniProt P15917); test: Lethal factor protease inhibitors, Bacillus anthracis, multiplex microsphere cleavage assay, validation set (AID 588461); details: flow cytometry, at 10 µM, stronger effect = higher value

Structure (SMILES) | inhibition [1] [%] | inhibition [2] [%] | inhibition [3]
COc1cc2c3c(c1)C1(C(=O)N3C(C)(C)C=C2C)C(C#N)=C(N)Oc2cc(C)oc(=O)c21 (centres undefined) | 0.4 | 2.4 | -3.3%
Cc1ccc2c(CC(=O)O)coc2c1 | -2.9 | -1.3 | -1.1%
CCOc1ccc(NC2OC(C)C(O)C(O)C2O)c([N+](=O)[O-])c1 (centres undefined) | 3.1 | -0.7 | 11.5%
CC(=O)N/C(=C/c1ccc2c(c1)OCO2)C(=O)NCCO | 3.7 | 0.6 | 1%
COCC(C)NC(=O)c1ccc(CN2CCc3ccccc3C2)cc1 (centres undefined) | 5.2 | 0 | -7.8%
CCC(=O)Nc1ccc(C(=O)N2CCN(C(=O)c3ccco3)CC2)cc1 | -2.6 | -1.9 | -2.7%
Fc1ccc(NC(=S)Nc2ccccc2Cl)cc1 | 1.8 | -0.7 | -3.5%
COc1ccc(N2C(=O)C3CCCN3C2=O)cc1 (centres undefined) | 1.8 | 0.4 | -0.1%
CCN1/C(=C/C=C/C=C/c2sc3ccccc3[n+]2CC)Sc2ccccc21 | -1 | 16.8 | -36.6%
COc1ccc(CCN(C)Cc2nc(Cc3ccc(OC)c(OC)c3)no2)cc1OC | 1 | -1 | 6.9%
O=C(CN1C(=O)C2CCc3[nH]c4ccccc4c3C2C1=O)N1CCCC1 (centres undefined) | 0.5 | 1.1 | 4.3%
O=C(CC1(O)C(=O)Nc2ccccc21)c1ccccc1O (centres undefined) | 0.6 | -0.8 | -1.4%
CCOC(=O)c1c(C)oc2c1C(=O)c1ccccc1C2=O | 3.1 | 1.4 | -9.3%
Nc1ccc(N=Nc2ccccc2)c(N)n1 | -2 | -0.2 | -0.6%
CCCNC(C)C(=O)Nc1ccccc1C (centres undefined) | 0.2 | 0.2 | -4.8%
S=C(c1ccc2c(c1)OCO2)N1CCCCC1 | 1.1 | -1.6 | -0.2%
CCOC(=O)c1cccc(P(C)(C)=O)c1 | -1.1 | -0.5 | -5%
O=C(/C=C/c1ccccc1)c1ccccc1 | -1.7 | -0.6 | -0.6%
COCCCNc1nc2c([nH]1)c(=O)[nH]c(=O)n2C | 2.6 | 1.1 | 1.3%

Structure (SMILES) | inhibition [1] [%] | inhibition [2] [%] | inhibition [3]
COc1ccccc1C1C(C#N)=C(N)Oc2c1oc(CO)cc2=O (centres undefined) | 1.9 | -1 | -5.1%
Cc1nnc(SCC2=C(C(=O)O)N3C(=O)[C@@H](NC(=O)Cn4cnnn4)[C@H]3SC2)s1 |  |  | 0.6%
C[C@H](CS)C(=O)N1CCC[C@H]1C(=O)O |  |  | -1.8%
COc1ccc2c(CCNC(=O)c3ccc([N+](=O)[O-])cc3)c[nH]c2c1 | 1.6 | -0.5 | -5%
Cc1ccc(OCCSc2ncccn2)c(C)c1 | 3.4 | 0.6 | 1.7%
C=CC1=C(C(=O)O)N2C(=O)C(NC(=O)Cc3ccccc3)C2SC1 (centres undefined) | 2.1 | 0.1 | -3.4%
Cc1cc(C(C)(C)C)cc(C)c1CC1=NCCN1 | 1.3 | 1.2 | 1.8%
CC[C@H](C)C(=O)O[C@H]1C[C@@H](C)C=C2C=C[C@H](C)[C@H](CC[C@@H]3C[C@@H](O)CC(=O)O3)[C@H]21 |  | 0.7 | 10.4%
CCc1cccc2c1NC1(CCCC1)CC2C (centres undefined) |  | -1.3 | 167% (active)
CC(=O)Oc1c2occc2cc2ccc(=O)oc12 | -2.4 | -1 | -7.3%
O=C1CC2(CCCC2)CC(=O)N1CCCCN1CCN(c2ncccn2)CC1 |  | 0.2 | 6.7%
CC(C)(C)c1ccc(C(O)CCCN2CCC(C(O)(c3ccccc3)c3ccccc3)CC2)cc1 (centres undefined) |  | -2.5 | -3.6%
CC(C(=O)O)c1cccc(C(=O)c2ccccc2)c1 (centres undefined) |  | -1.5 | 5.8%
c1ccc(Cn2ncc3c(Nc4ccccc4)ncnc32)cc1 | 1.6 | -1.4 | -0.5%
CCN(CC)CCCNC(=O)C1c2ccccc2Oc2ccccc21 | 4.2 | 0.7 | -0.4%
Cc1cnc(NC(=O)C2=C(O)c3ccccc3S(=O)(=O)N2C)s1 |  |  | 1.4%
COc1ccc2c(c1OC)C(=O)OC2C1c2c(cc3c(c2OC)OCO3)CCN1C (centres undefined) | 0.2 | -0.4 | 0.2%
CC(NC(=O)c1ccc(OC2CCN(Cc3ccccn3)CC2)cc1)c1ccccc1 (centres undefined) | 2.8 | 0.5 | 3.4%
O=C1OCCN1/N=C/c1ccc([N+](=O)[O-])o1 | 2.9 | -0.4 | -8.7%

Structure (SMILES) | inhibition [1] [%] | inhibition [2] [%] | inhibition [3]
CC(C)OC(=O)C(C)(C)Oc1ccc(C(=O)c2ccc(Cl)cc2)cc1 |  |  | -0.7%
CC(=O)Nc1ccccc1O | 1.5 | -1.1 | -1.7%
O=C(NCCO)c1ccc2[nH]c3ccccc3c2c1 | 0.6 | 0.1 | 5.3%
CN(C)CCC(c1ccc(Cl)cc1)c1ccccn1 (centres undefined) |  | -0.2 | 
NCCCC(=O)O |  |  | 0.3%
CCOC(=O)C1=C(C)N[C@@]2(O)c3ccccc3C(=O)[C@@]12O | 2.4 | 0.5 | -1.2%
CCOC(=O)n1c(=O)oc2ccccc21 | 0.5 | 0.5 | -4%
Cc1ccc(C(=O)COC(=O)c2cnccn2)cc1[N+](=O)[O-] | 2.8 | -0.2 | -5.2%
O=C(O)c1cccnc1Nc1cccc(C(F)(F)F)c1 | 1.8 | 0.3 | -3.9%
CN(C)CCCN1c2ccccc2CCc2ccc(Cl)cc21 |  | -0.7 | -1.4%
O=C(O)CCNC(=O)c1ccccc1 |  |  | -7.3%
CCN(CC)CCNC(=O)c1ccc(N)cc1 |  |  | 2.4%
CN1CCc2cccc3c2[C@H]1Cc1ccc(O)c(O)c1-3 |  | -6.5 | -33.9%
CCOc1ccc(N2C(=O)CNC2=S)cc1 | -1.7 | -1.5 | -3.8%
CN1CCc2cccc3c2[C@@H]1Cc1ccc(O)c(O)c1-3 |  | -6.6 | -53.3%
Nc1nc2c(ncn2COCCO)c(=O)[nH]1 |  |  | 0.4%
COc1cc2c(cc1OC)-c1cc(OCc3ccccc3Cl)nc(=O)n1CC2 | -0.4 | 0.1 | 0.1%
COc1ccc(C(=O)/C=C/c2ccc(OC(=O)c3cc(OC)c(OC)c(OC)c3)cc2)cc1 | 2.9 | 0.3 | -5%
CC(C)NCC(O)COc1ccc(CC(N)=O)cc1 (centres undefined) |  | -1.9 | -2.4%
